Experimental data from PubChem BioAssay AID504339 (National Center for Advancing Translational Sciences (NCATS), 2011).
In all, about 390,000 compounds went through this assay and about 17,000 (4.4%) were called active. Entries that show only a call come without a potency. About 8% were inconclusive and are not listed. Calls follow the shape of the dose curve; as a rule, active = well fitted inhibition curve with a large enough effect; inconclusive = small, poorly fitted or top-dose-only effect; inactive = no such curve, though single readings can be large or run the other way. For the sample, actives were picked, then their nearest neighbours and some compounds at random.

molecular target: Lysine-specific demethylase 4A (Homo sapiens) (UniProt O75164); assay: qHTS Assay for Inhibitors of JMJD2A-Tudor Domain; details: AlphaScreen JMJD2A-Tudor / H3K4me3 peptide binding; series mostly up to 114 µM; also: nearly all actives have a fitted effect of over 50% in size
Potency is read from the fitted curve at half-maximal effect.

Chain of Lysine-specific demethylase 4A (Homo sapiens) (O75164 whole entry, looked up, the tested form may be a part): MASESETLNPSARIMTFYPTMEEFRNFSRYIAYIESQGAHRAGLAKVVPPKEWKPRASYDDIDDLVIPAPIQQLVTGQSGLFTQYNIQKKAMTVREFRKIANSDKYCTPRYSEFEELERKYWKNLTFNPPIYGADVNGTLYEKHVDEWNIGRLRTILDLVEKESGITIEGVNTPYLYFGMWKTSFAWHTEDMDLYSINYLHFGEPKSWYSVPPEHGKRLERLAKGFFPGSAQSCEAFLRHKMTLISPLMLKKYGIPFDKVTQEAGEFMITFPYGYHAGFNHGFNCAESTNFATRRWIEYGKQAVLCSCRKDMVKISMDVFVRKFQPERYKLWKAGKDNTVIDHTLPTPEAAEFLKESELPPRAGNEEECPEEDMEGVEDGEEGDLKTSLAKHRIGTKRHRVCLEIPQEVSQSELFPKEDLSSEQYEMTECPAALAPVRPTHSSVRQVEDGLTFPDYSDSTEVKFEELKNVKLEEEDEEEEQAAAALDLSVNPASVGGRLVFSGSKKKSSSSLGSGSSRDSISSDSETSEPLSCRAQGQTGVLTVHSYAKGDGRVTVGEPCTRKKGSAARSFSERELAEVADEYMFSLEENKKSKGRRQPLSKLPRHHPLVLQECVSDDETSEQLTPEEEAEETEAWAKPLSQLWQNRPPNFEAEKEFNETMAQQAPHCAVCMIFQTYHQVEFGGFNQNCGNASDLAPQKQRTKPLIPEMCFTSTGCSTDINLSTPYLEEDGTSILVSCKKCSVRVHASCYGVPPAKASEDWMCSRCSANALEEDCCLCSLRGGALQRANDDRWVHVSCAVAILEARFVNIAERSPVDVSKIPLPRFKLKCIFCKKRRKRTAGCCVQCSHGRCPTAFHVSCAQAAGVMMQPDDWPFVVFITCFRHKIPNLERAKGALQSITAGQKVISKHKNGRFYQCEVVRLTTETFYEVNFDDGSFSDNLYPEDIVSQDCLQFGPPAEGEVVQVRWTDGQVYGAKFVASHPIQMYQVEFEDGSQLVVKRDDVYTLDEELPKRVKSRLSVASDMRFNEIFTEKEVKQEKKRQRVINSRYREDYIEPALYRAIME

Row | SMILES | Potency
1 | COc1ccc(C2C(C(C)=O)=C(O)C(=O)N2c2nccs2)cc1 (stereo not drawn) | inactive
2 | Cc1ccc(/C=N/NC(=O)C2=NNC(c3ccccc3)(c3ccccc3)C2)c(O)c1 | inactive
3 | CC1CC(C)CN(c2oc(-c3ccc(OCc4ccc(Cl)cc4)cc3)nc2C#N)C1 (stereo not drawn) | inactive
4 | CCOc1ccccc1NC(=O)C1CCCN(S(=O)(=O)c2cn(C)cn2)C1 (stereo not drawn) | inactive
5 | COc1ccc(/C=N/NC(=O)C2CC2)c(OC)c1OC | inactive
6 | CCOc1ccc(NCCC(=O)c2ccc3c(c2)OCO3)cc1 | 39.8 µM (active)
7 | O=C(/C=C/c1ccccc1)Nc1cc(-c2nc3cc(Cl)ccc3o2)ccc1Cl | inactive
8 | CCOc1ccc(CN2CCCN(C)CC2)cc1 | 3.55 µM (active)
9 | Cc1ccc(C(=O)CC2(O)C(=O)N(CCc3ccccc3)c3ccc(Br)cc32)cc1 (stereo not drawn) | inactive
10 | C=CCNCCCCOc1ccccc1 | inactive
11 | Cc1ccc(NC(=O)C2CCCN2C(=O)OCc2ccccc2)cc1C (stereo not drawn) | inactive
12 | Cc1ccc(C)c(Oc2c(C(F)(F)F)oc3c(CN4CCN(C)CC4)c(O)ccc3c2=O)c1 | inactive
13 | CCC(CO)Oc1cc(NC(=O)c2ccc(Cl)cc2)c2ncn(C(C)C)c2c1 (stereo not drawn) | inactive
14 | COc1ccc2c(c1)c(=O)c(S(=O)(=O)c1ccc(F)cc1)cn2CC(=O)Nc1ccc(C)cc1C | inactive
15 | O=C(c1ccc(C(F)(F)F)cc1)N1CCC(c2nc(-c3ccc(S(=O)(=O)N4CCCC4)cc3)no2)CC1 | inactive
16 | CC(=O)c1ccc(NC(=O)CSc2nnc(NC(=O)Nc3ccccc3)s2)cc1 | inactive
17 | COc1ccccc1Nc1c2c(nc3ccc(NC(=O)/C=C/c4cc(OC)c(OC)c(OC)c4)cc13)CCCC2 | 15.8 µM (active)
18 | CC[C@@H](C)[C@@H](C(=O)N1CCN(C(=O)OC(C)(C)C)CC1)n1cc(CCC(=O)O)nn1 | inactive
19 | COc1c(Cl)cc(Cl)cc1C(=O)Nc1cccc2cccnc12 | inactive
20 | Cc1cccc(NC(=O)CSCC(=O)Nc2nnc(C3CC3)s2)c1 | inactive
21 | Cc1ccc(NC(=O)CSc2nc3c([nH]c4ccccc43)c(=O)n2-c2ccccc2)c(C)c1 | inactive

Row | SMILES | Potency
22 | CCN(CC)S(=O)(=O)c1nnc(NC(=O)COc2ccccc2Cl)s1 | 31.6 µM (active)
23 | COc1ccccc1-c1cc2nc(C)c(CCC(=O)O)c(C)n2n1 | inactive
24 | COc1cccc(Cn2c(SCc3ccc(C(=O)N4CCCCC4)cc3)nc3ccncc32)c1 | inactive
25 | COc1ccc(CCNC(=O)c2nn(C)c3c2CSc2ccccc2-3)cc1OC | inactive
26 | CC(C)OCC(O)CN1CCN(C(c2ccccc2)c2ccccc2)CC1 (stereo not drawn) | inactive
27 | COc1ccc(-c2noc(-c3ccc(N4CCN(c5ccccc5)CC4)c([N+](=O)[O-])c3)n2)cc1OC | inactive
28 | CCOC(=O)c1c(NC(=O)CCl)sc(C(=O)N(CC)CC)c1C | inactive
29 | COC(=O)c1sccc1S(=O)(=O)N(CC(=O)Nc1ccc(C)c(F)c1)c1ccc(C)c(C)c1 | inactive
30 | COc1cc(Br)c(-c2sc(Nc3ccccc3)n[n+]2-c2ccccc2)cc1OC | inactive
31 | Oc1ccc2nc(Cc3ccccc3)[nH]c2c1 | inactive
32 | COc1cc(/C=N/NC(=O)c2ccoc2C)ccc1OCCN1CCCCC1 | inactive
33 | c1ccc(COc2ccccc2CNCc2cccnc2)cc1 | inactive
34 | Cc1cc(OCCCN2CCN(Cc3ccccc3)CC2)ccc1[N+](=O)[O-] | 10 µM (active)
35 | O=c1c(=O)n(Cc2c(F)cccc2Cl)ccn1Cc1ccccc1 | inactive
36 | COc1ccccc1-c1nnc(NC(=O)c2cccc(N3C(=O)CCC3=O)c2)o1 | 35.5 µM (active)
37 | Cc1cccc(CSc2nc3ccncc3n2Cc2ccc(C(=O)O)cc2)c1 | inactive
38 | COc1ccc2cc(CNc3ccc(OC)c(OC)c3)c(=O)n(CC(=O)Nc3ccccc3F)c2c1 | inactive
39 | Cc1cc(C)cc(NC(=O)CCN2C(=O)c3ccccc3C2=O)c1 | inactive
40 | COc1ccc2oc(=O)c(-c3cn4c(n3)sc3cc(OC)ccc34)cc2c1 | inactive
41 | COc1ccc(CNC(=O)c2cc3c(-c4ccccc4F)nn(C)c3s2)c(OC)c1 | inactive
42 | O=C(Cn1nc(C(F)(F)F)c2c1CCCC2)Nc1ccc(Cl)cc1 | inactive

Row | SMILES | Potency
43 | Cc1cc(Br)ccc1NC(=S)NC1CCCC1 | inactive
44 | CCCCC(CC)CNCc1cccn1CCN1CCOCC1 (stereo not drawn) | 28.2 µM (active)
45 | CCOCCCn1c(SCC(=O)Nc2ccc(CC)cc2)nc2ccccc2c1=O | inactive
46 | CCOc1ccc(-c2nonc2NC(=O)c2oc3ccc(CC)cc3c2C)cc1 | inactive
47 | COc1ccc(C)cc1-n1c(-c2ccc(C)cc2)cc2c1CC(C)(C)CC2=O | inactive
48 | O=C(c1ccc(F)cc1)N1CCCC(C(=O)N2CCCCC2)C1 (stereo not drawn) | inactive
49 | CC(=O)N1CC[n+]2c(-c3ccc([N+](=O)[O-])cc3)csc21 | 7.94 µM (active)
50 | Cc1cc(C)n(CC(O)COc2ccc(C(C)(C)C)cc2)n1 (stereo not drawn) | 79.4 µM (active)
51 | COc1ccc(CC(=O)Nc2nc3n(n2)C(c2ccccc2)CC(=O)N3)cc1OC (stereo not drawn) | inactive
52 | CN(CC(=O)NCc1ccc(Cl)cc1)S(=O)(=O)c1cccs1 | 89.1 µM (active)
53 | COc1cc(-c2cc3n(C)c(C)c(CCC(=O)Nc4ccc(F)cc4)c(=O)n3n2)cc(OC)c1OC | inactive
54 | Cc1ccc2c(Cl)c(C(=O)NCCCn3ccnc3)sc2c1 | inactive
55 | CC(=O)N1CCCc2cc(S(=O)(=O)Nc3ccc(Cl)cc3F)ccc21 | inactive
56 | O=C(N[C@@H](Cc1ccccc1)C(=O)OCc1ccccc1)c1nc[nH]c1C(=O)NC1CCNCC1 | inactive
57 | Cc1cc(N=Nc2ccc3ccccc3c2)ccc1O | 44.7 µM (active)
58 | Cc1ccc(C(=O)NCCc2nnc(SCC(=O)Nc3cccc(C(=O)O)c3)n2C)cc1 | inactive
59 | COc1ccc(CN2CCN(Cc3cn(C)nc3-c3ccccc3)CC2CCO)c(C)c1C (stereo not drawn) | inactive
60 | Cc1ccc(SCC(=O)Nc2ccc3oc(-c4ccccc4C)nc3c2)cc1 | inactive
61 | Cc1ccsc1CN(C(=O)c1oc2ccc(Br)cc2c1C)C1CCS(=O)(=O)C1 (stereo not drawn) | inactive
62 | COc1ccc(CCN2C(=O)N(c3cccc(OC)c3)C(=O)C2CC(=O)Nc2ccccc2)cc1 (stereo not drawn) | inactive
63 | CC(=O)N1CCCc2ccc(NS(=O)(=O)c3ccc(F)cc3F)cc21 | inactive
